Experimental data as given in article PMC11062922 (Nature Chemical Biology, 2023).
Like-named read-outs stand apart in the source and are kept apart here.

What was measured:
Design in all cases: species or system human, MV4-11 + K-562 + COLO205 + SK-N-BE2 + OVCAR-8
ABL1 = conditions: read-out: apparent Kd, compound concentrations: 100 nM and 1000 nM (sheet 'Samples'), n = 1
ABL2 = conditions: read-out: apparent Kd, compound concentrations: 100 nM and 1000 nM (sheet 'Samples'), n = 1
BCR = conditions: read-out: apparent Kd; compound concentrations: 100 nM and 1000 nM (sheet 'Samples'), CATDS: 0.27388815671753503; n = 1
GAK = conditions: read-out: apparent Kd, compound concentrations: 100 nM and 1000 nM (sheet 'Samples'), n = 1
HCK = conditions: read-out: apparent Kd, compound concentrations: 100 nM and 1000 nM (sheet 'Samples'), n = 1
PTK6 = conditions: read-out: apparent Kd, compound concentrations: 100 nM and 1000 nM (sheet 'Samples'), n = 1
RET = conditions: read-out: apparent Kd, compound concentrations: 100 nM and 1000 nM (sheet 'Samples'), n = 1
RIPK2 = conditions: read-out: apparent Kd, compound concentrations: 100 nM and 1000 nM (sheet 'Samples'), n = 1
RIPK3 = conditions: read-out: apparent Kd, compound concentrations: 100 nM and 1000 nM (sheet 'Samples'), n = 1
LCK = conditions: read-out: apparent Kd, compound concentrations: 100 nM and 1000 nM (sheet 'Samples'), n = 1
YES1 = conditions: read-out: apparent Kd, compound concentrations: 100 nM and 1000 nM (sheet 'Samples'), n = 1
EGFR = conditions: read-out: apparent Kd, compound concentrations: 100 nM and 1000 nM (sheet 'Samples'), n = 1
FRK = conditions: read-out: apparent Kd; compound concentrations: 100 nM and 1000 nM (sheet 'Samples'), CATDS: 3.6217931786021701E-2; n = 1
FYN = conditions: read-out: apparent Kd, compound concentrations: 100 nM and 1000 nM (sheet 'Samples'), n = 1
LYN = conditions: read-out: apparent Kd, compound concentrations: 100 nM and 1000 nM (sheet 'Samples'), n = 1

## Fc1cc(Cl)ccc1Nc1ccnc2cc(-c3ccc(CN4CCOCC4)o3)ccc12 [GW560109X]
ABL1; CATDS: 5.7871370068112001E-2
  potency estimated from few doses: 1200 nM
ABL2; CATDS: 6.6885266429186699E-2
  potency estimated from few doses: 810 nM
BCR
  potency estimated from few doses: 66.4 nM
GAK; CATDS: 5.9630252923923099E-2
  potency estimated from few doses: 1100 nM
HCK; CATDS: 5.4118184617509203E-2
  potency estimated from few doses: 1480 nM
PTK6; CATDS: 6.7887281457167797E-2
  potency estimated from few doses: 780 nM
RET; CATDS: 9.1999760709611106E-2
  potency estimated from few doses: 400 nM
RIPK2; CATDS: 0.235092034784944
  potency estimated from few doses: 82.6 nM
RIPK3; CATDS: 7.3765709446288102E-2
  potency estimated from few doses: 641 nM

## Nc1ncc(-c2cn[nH]c2)c2scc(-c3ccc4c(c3)CCN4C(=O)Cc3ccccc3)c12 [GSK2593067A]
ABL1; CATDS: 6.1234065339549101E-2
  potency estimated from few doses: 1560 nM
LCK; CATDS: 7.5344179504310702E-2
  potency estimated from few doses: 841 nM
RIPK2; CATDS: 7.5110526663463406E-2
  potency estimated from few doses: 848 nM

## CN1CCN(Cc2cccc(-c3ccc4c(Nc5ccc(Oc6ccccc6)cc5)ccnc4c3)c2)CC1 [GW578342X]
ABL1; CATDS: 7.7551536280391298E-2
  potency estimated from few doses: 1560 nM
HCK; CATDS: 0.21487500019283201
  potency estimated from few doses: 115 nM
LCK; CATDS: 8.3289760013849606E-2
  potency estimated from few doses: 1190 nM
PTK6; CATDS: 7.71683723921405E-2
  potency estimated from few doses: 1600 nM
RIPK2; CATDS: 0.17287191269560401
  potency estimated from few doses: 177 nM
RIPK3; CATDS: 0.10117998061927
  potency estimated from few doses: 638 nM
YES1; CATDS: 0.46544607401261401
  potency estimated from few doses: 32.3 nM

## CN1CCN(Cc2ccc(-c3ccc4c(Nc5ccc(Oc6ccccn6)cc5)ccnc4c3)o2)CC1 [GW567140X]
ABL1; CATDS: 9.3195013096343204E-2
  potency estimated from few doses: 147 nM
EGFR; CATDS: 3.6910458353503803E-2
  potency estimated from few doses: 1180 nM
FRK
  potency estimated from few doses: 1260 nM
FYN; CATDS: 4.4615082678796297E-2
  potency estimated from few doses: 675 nM
GAK; CATDS: 3.56871929379163E-2
  potency estimated from few doses: 1320 nM
HCK; CATDS: 0.15093661180131901
  potency estimated from few doses: 68.5 nM
LCK; CATDS: 4.8128660017474401E-2
  potency estimated from few doses: 557 nM
LYN; CATDS: 3.5611600643533602E-2
  potency estimated from few doses: 1330 nM
PTK6; CATDS: 6.5275116077435802E-2
  potency estimated from few doses: 284 nM
RIPK2; CATDS: 0.141504972954966
  potency estimated from few doses: 75.4 nM
RIPK3; CATDS: 4.8755783013644902E-2
  potency estimated from few doses: 540 nM
YES1; CATDS: 6.0479326827192301E-2
  potency estimated from few doses: 332 nM

## Cc1cc(O)cc(C)c1/C=C/c1cncc(-c2nn[nH]n2)c1.Cl [GW441806A]
ABL2; CATDS: 4.9411968087492097E-2
  potency estimated from few doses: 1050 nM
HCK; CATDS: 5.4045361972082297E-2
  potency estimated from few doses: 799 nM
PTK6; CATDS: 5.1044813253260601E-2
  potency estimated from few doses: 947 nM
RIPK2; CATDS: 0.246510095033628
  potency estimated from few doses: 18 nM
RIPK3; CATDS: 4.07522630784811E-2
  potency estimated from few doses: 2090 nM

## CS(=O)(=O)Cc1ccc(Nc2nccc(-c3c(-c4cccc(NC(=O)c5c(F)cccc5F)c4)nn4ccccc34)n2)cc1 [GSK323543A]
ABL2; CATDS: 7.35852808685315E-2
  potency estimated from few doses: 971 nM
EGFR; CATDS: 5.5544990287731598E-2
  potency estimated from few doses: 2130 nM
HCK; CATDS: 9.4870937315331097E-2
  potency estimated from few doses: 576 nM
LCK; CATDS: 7.3424400867348402E-2
  potency estimated from few doses: 976 nM
LYN; CATDS: 6.3006631754301101E-2
  potency estimated from few doses: 1440 nM
RET; CATDS: 0.14439255275757601
  potency estimated from few doses: 289 nM
RIPK3; CATDS: 7.2905332862385097E-2
  potency estimated from few doses: 992 nM
YES1; CATDS: 0.11796638249333601
  potency estimated from few doses: 395 nM

## NS(=O)(=O)CCc1cccc(Nc2nccc(-c3c(-c4cccc(NC(=O)c5c(F)cccc5F)c4)nn4ccccc34)n2)c1 [GSK336735A]
ABL2; CATDS: 7.5550907623065294E-2
  potency estimated from few doses: 635 nM
EGFR; CATDS: 5.3399275908321601E-2
  potency estimated from few doses: 1520 nM
FYN; CATDS: 5.89205391615404E-2
  potency estimated from few doses: 1140 nM
HCK; CATDS: 9.1712833747147296E-2
  potency estimated from few doses: 439 nM
LCK; CATDS: 8.1556930046594894E-2
  potency estimated from few doses: 546 nM
LYN; CATDS: 7.1175193729883096E-2
  potency estimated from few doses: 720 nM
RET; CATDS: 0.15467463345214499
  potency estimated from few doses: 196 nM
RIPK3; CATDS: 7.11931563666406E-2
  potency estimated from few doses: 719 nM
YES1; CATDS: 0.104182093569698
  potency estimated from few doses: 354 nM
